# Screening results from PubChem BioAssay.
# Most compounds without a hit are left out; they make up all but 5.3% or so of the library.
# Six1-Eya2 blk – qHTS Assay for Inhibitors of the Six1/Eya2 Interaction. AlphaScreen GST-Six1/His-Eya2 binding, biochemical; active compounds read low. 360,000 compounds, 0.56% hits. Homeobox protein SIX1 (Homo sapiens) + Protein phosphatase EYA2 (Homo sapiens), …. activity change, % (no concentration beside the values). AID 651725, 2012; in the data active means activity change below about -65%; inconclusive means mostly about -30% to -63%; further: on the % scale 0 is the no-effect control and ±100 the full control effect
#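 AlphaScreen with GST-Six1 and His-Eya2 (5X mix: 250 nM and 500 nM), glutathione donor and nickel acceptor beads; buffer 50 mM Tris pH 8.0, 300 mM NaCl, 1 mM TCEP; 1 h at 37 C in the dark.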
# CtBP-E1A blk – qHTS Assay for Inhibitors of the CtBP/E1A Interaction | CtBP / adenovirus E1A interaction (AlphaScreen) | AlphaScreen GST-E1A/His-CtBP binding, 1536-well; active compounds read low | activity change, % (test concentration not listed) | 340,000 compounds, 0.49% hits; in the data active means activity change below about -65%; inconclusive means mostly about -30% to -63%; further: on the % scale 0 is the no-effect control and ±100 the full control effect
#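 Steps: dispense buffer (Tris pH 8.0, NaCl 300 mM, TCEP 1 mM, BSA, Tween 20); add 5X protein mix (GST-E1A, His-CtBP, 125 nM each); pin 23 nL compound; 2 h at 37 °C, dark; add 5X beads (50 ug/mL); 1 h; read.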
# HP1b binding inh – HTS for Inhibitors of HP1-beta Chromodomain Interactions with Methylated Histone Tails. AlphaScreen HP1-beta / biotin-H3K9me3 peptide binding. Potency, µM (series often up to 114 µM), without a hit: at the top dose activity change, negative = inhibition, actives largely listed as inhibitors. 390,000 compounds, 0.56% hits. Chromobox protein homolog 1 (Homo sapiens), P83916; further: potency means the concentration at half of the fitted maximal effect; nearly all actives have a fitted effect of over 70% in size
#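 AlphaScreen: HP1-beta (50 nM) preformed 30 min with biotin-H3(1-18)K9me3 peptide (50 nM) in PBS pH 7.4, 0.01% Tween-20. Compound added for 30 min at RT, then streptavidin donor/nickel chelate acceptor beads (10 ug/mL) for 30 min.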
# BAZ2B inh – qHTS Assay for Inhibitors of BAZ2B; AlphaScreen BAZ2B-H3K14Ac peptide displacement; Potency, µM (series often up to 114 µM), for the others: at the top dose activity change, negative = inhibition, hits mostly inhibitors; 360,000 compounds, 4.4% hits; AID 504333, 2011; further: potency means the concentration at half of the fitted maximal effect; on the % scale 0 is the no-effect control and ±100 the full control effect; nearly all actives have a fitted effect of over 60% in size
#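 Compounds, titrated to a top concentration of 110 uM, were incubated 30 min at room temperature with preformed BAZ2B/acetyl-K14 H3 peptide complex (50 nM each). Proximity signal was measured by AlphaScreen after 20 min with beads.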
# JMJD2A Tudor inh – qHTS Assay for Inhibitors of JMJD2A-Tudor Domain; Lysine-specific demethylase 4A (Homo sapiens), O75164; AlphaScreen JMJD2A-Tudor / H3K4me3 peptide binding; Potency, µM (titrated, usually from 114 µM), for inactives: at the highest dose activity change, negative = inhibition, most hits filed as inhibitors; 390,000 compounds, 4.4% hits; AID 504339, 2011; further: potency means the concentration at half of the fitted maximal effect; on the % scale 0 is the no-effect control and ±100 the full control effect; nearly all actives have a fitted effect of over 50% in size
# TDP1 block – qHTS Assay for Inhibitors of Tyrosyl-DNA Phosphodiesterase (TDP1); AID 485290, 2010; recombinant TDP1, AlphaScreen DNA substrate cleavage; Potency, µM (titrated, usually from 130 µM), without a hit: top-dose activity change, negative = inhibition, most hits filed as inhibitors; 350,000 compounds, 0.28% hits; further: potency means the concentration at half of the fitted maximal effect; on the % scale 0 is the no-effect control and ±100 the full control effect; nearly all actives have a fitted effect of over 40% in size
#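 Recombinant human Tdp1 (E. coli-expressed, 1 nM final) preincubated with compounds 15 min at room temperature, then 5'-biotin/3'-phosphotyrosine-FITC DNA substrate (15 nM final) added for 5 min. AlphaScreen beads (10 ug/ml final) added 10 min; cleavage lowers signal.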
# An asterisk follows results filed as active; u = inconclusive; x = no result given; [ ] = another dose, or the depositor's remark. Unless noted, the call rests on the fitted dose curve; in most records, active means well fitted inhibition curve with a large enough effect; inconclusive means small, poorly fitted or top-dose-only effect; inactive means no such curve, though single readings can be large or run the other way.
SMILES,Six1-Eya2 blk,CtBP-E1A blk,HP1b binding inh,BAZ2B inh,JMJD2A Tudor inh,TDP1 block
COc1ccc(C(=O)N/N=C/c2c(C)[nH]c(=O)[nH]c2=O)cc1,u,-86*,45%,-11%,u,6%
O=[N+]([O-])c1ccc(N=Nc2ccc(O)cc2O)cc1,4,5,15%,32µM*,-8%,9%
CCOC(=O)c1c(NC(=O)C2C3C=CC(C3)C2(C)C(=O)O)sc2c1CCCC2 (stereo not drawn),-2,-3,4%,56µM*,-34%,u
COc1ccc(NN=Nc2nc3c([nH]2)c(=O)n(C)c(=O)n3C)cc1,-10,-3,4.5µM*,56µM*,8.9µM*,8%
COc1cccc(C2c3c(ncn(-c4cccnc4)c3=N)Oc3ccc4ccccc4c32)c1 (stereo not drawn),x,x,x,x,u,2%
Cc1ccccc1OCCCN1CCCC1,0,-6,-38%,-35%,3.5µM*,-6%
Cc1ccccc1C(=O)NC1(C(F)(F)F)C(=O)Nc2c1c(=O)[nH]c(=O)n2CCc1ccccc1 (stereo not drawn),x,x,15%,5%,4%,x
Cc1cccc(NC(=O)CCC(=O)N/N=C/c2ccc(O)cc2O)c1,u,-84*,21%,5%,-22%,x
CCOC(=O)c1ccc(NC(=O)CSc2nc3ccccc3c(=O)n2CCC(=O)NC2CCCCC2)cc1,x,x,26%,0%,-25%,-2%
COc1c(O)cc2oc3cc(O)c(CC=C(C)C)c(O)c3c(=O)c2c1CC=C(C)C,x,x,x,x,x,18%[56.1 µM]
CCCCn1c(-c2csc3c2CCC(C)C3)n[nH]c1=S (stereo not drawn),-9,-6,6%,-7%,-27%,12%
CCc1ccccc1-n1nnc(-c2nc(-c3ccccc3F)no2)c1C,x,x,48%,2%,2%,0%
NC(=O)NS(=O)(=O)Oc1ccccc1,10,8,13%,-9%,89µM*,x
Oc1ccc(/C=N/N2CCN(C3c4ccccc4-c4ccccc43)CC2)c(O)c1,u,-27,u,u,40µM*,8%
Cn1c(C23CC4CC(CC(C4)C2)C3)n[nH]c1=S,5,-11,0%,6%,5.6µM*,4%
COc1cc2[nH]c(=S)n(CCCN3CCOCC3)c(=O)c2cc1OC,-13,u,1%,-15%,25µM*,9%
O=Cc1ccc(-c2cccs2)s1,16,-11,54%,x,6%,x
CC[n+]1c(/C=C(\C)SC)sc2ccccc21,0,1,34%,79µM*,u,0%
C=CCOC(=O)N[C@@H](c1ccccc1)[C@@H](C)[N+](=O)[O-],x,x,x,x,x,9%
Cc1ccc(NC(=O)CCS(=O)(=O)c2ccc3c(c2)oc(=O)n3C)c(Br)c1,x,x,42%,12%[57.1 µM],-1%,0%
COc1ccc(Nc2cc(C(=O)NCCCN3CCN(c4ccccc4F)CC3)c3ccccc3n2)c(OC)c1,x,x,-33%,x,10µM*,7%
O=C(NCCNCc1ccc(F)cc1)c1ccco1,6,4,u,50µM*,3.5µM*,0%
COc1cc(OC)c2ccc(=O)oc2c1C(CC(=O)N1CCCC(C)C1)c1ccc2c(c1)OCO2 (stereo not drawn),-12,0,-10%,50µM*,u,x
CC(C)CN(C(=O)CSc1nnc2ccccn12)C1CCS(=O)(=O)C1 (stereo not drawn),14,2,21%,-5%,-22%,-2%[56.1 µM]
CCCn1c2ccccc2c2cnn(CC(=O)N3CCC(C)CC3)c(=O)c21,x,x,31%,0%,-6%,5%
SMILES,Six1-Eya2 blk,CtBP-E1A blk,HP1b binding inh,BAZ2B inh,JMJD2A Tudor inh,TDP1 block
C(=N\Nc1nc(-c2ccccc2)cs1)/c1cccs1,-19,-17,-24%,u,-34%,5%
Cc1c(Cl)cccc1NC(=O)C(=O)NCCc1csc(-c2ccc(C(F)(F)F)cc2)n1,x,x,25%[57 µM],5%,3%,5%
COc1cc(-c2nc3ccc(C)cn3c2Nc2ccc3c(c2)OCCO3)ccc1O,-24,-21,50µM*,14µM*,u,11%
CN(CC(=O)Nc1cccc(F)c1)CC(=O)Nc1ccccc1Oc1ccccc1,1,x,u,25µM*,10µM*,x
CCC(=O)c1ccc(OCCn2cnc3ccccc32)cc1,-17,9,5%,-26%,79µM*,3%
CCOC(=O)c1c(C)oc2nc(C)nc(NCc3ccc(OC)cc3OC)c12,x,x,28%,-12%[57.1 µM],-15%,-1%
N#C/C(=N\Nc1cccc(C(F)(F)F)c1)C(=O)c1csc(-c2cccnc2)n1,-20,-7,3%,28µM*,u,x
COc1ccc(-c2cn(-c3ccc(C)cc3)c(S(=O)(=O)CC(=O)Nc3ccc(F)cc3)n2)cc1,x,x,17%,u,u,9%
N#Cc1ccsc1NC(=O)CN1CCN(c2ccccc2)CC1,-4,-1,19%,-9%,-17%,3%
N#CN1CCC(NC(=O)c2ccc(C(F)(F)F)cc2)CC1,x,x,x,x,-12%,1%
COc1ccccc1OCCCOc1ccc(/C=C2\SC(=O)NC2=O)cc1OC,2,u,8%,-30%,-32%,x
Cc1ccc(NC(=O)Cn2nnc(-c3nc(-c4ccncc4)no3)c2N)c(C)c1,x,x,11%,-4%,-11%,0%
CCOC(=O)c1sc2cc([N+](=O)[O-])cc(SCC(C)C)c2c1N,-14,-10,u,-9%,40µM*,0%
COc1cc(Cl)c(S(=O)(=O)NCCc2c(C)[nH]c3c(C)cccc23)cc1Cl,x,x,-21%,32µM*,50µM*,11%
CCOc1ccc2cc(C3CC(c4ccco4)=NN3S(C)(=O)=O)c(=O)[nH]c2c1 (stereo not drawn),-8,2,u,-32%,50µM*,4%
O=C(O)c1cc(O)c2c(c1)[C@@H]([C@H]1c3cc(C(=O)O)cc(O)c3C(=O)c3c(O[C@@H]4O[C@H](CO)[C@@H](O)[C@H](O)[C@H]4O)cccc31)c1cccc(O[C@@H]3O[C@H](CO)[C@@H](O)[C@H](O)[C@H]3O)c1C2=O,u,9,1.3µM*,x,0.89µM*,x
COc1ccccc1N1CCN(/N=C/c2cccc(OC)c2OC)CC1,9,0,u,35µM*,u,8%
O=C1CCCC2=C1C(c1ccc(Br)cc1)c1c([nH]c(=S)[nH]c1=O)N2 (stereo not drawn),-3,0,-24%,u,40µM*,5%
C[C@@H]1[C@H]2CC[C@@H]3[C@@H]4CC=C5C[C@@H](N(C)C)CC[C@]5(C)[C@@H]4CC[C@@]32CN1C,x,x,x,x,x,-6%[21 µM]
CCOc1ccccc1CNS(=O)(=O)c1ccc2[nH]c(=O)ccc2c1,x,x,20%[57 µM],2%,-10%,5%
O=C(Cn1nc(Cc2ccncc2)c2ccccc2c1=O)N1CCc2ccccc2C1,-19,-68*,23%,-6%,-33%,7%
O=C(Sc1nnc(-c2ccccc2)o1)N1c2ccccc2Sc2ccccc21,u,-18,-20%,u,50µM*,15%[56.1 µM]
